This is a sample that favours compounds with a hit; in the whole collection about 3.7% have one here.
MLL AF4-AF9 inh = MLL-AF4/AF9 protein interaction inhibition; inhibition, % at 10 µM; P42568; 350,000 compounds, 0.47% hits; AlphaScreen, biotin-AF4 peptide binding to FLAG-AF9;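 active = every replicate reaching a set inhibition limit, whatever the replicate mean, cut at about 25% in these data; inconclusive = mean inhibition reaches that limit but some replicates miss it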;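 also: 0% = plate neutral control median and 100% = total signal loss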
Target sequence (P42568 whole entry, looked up): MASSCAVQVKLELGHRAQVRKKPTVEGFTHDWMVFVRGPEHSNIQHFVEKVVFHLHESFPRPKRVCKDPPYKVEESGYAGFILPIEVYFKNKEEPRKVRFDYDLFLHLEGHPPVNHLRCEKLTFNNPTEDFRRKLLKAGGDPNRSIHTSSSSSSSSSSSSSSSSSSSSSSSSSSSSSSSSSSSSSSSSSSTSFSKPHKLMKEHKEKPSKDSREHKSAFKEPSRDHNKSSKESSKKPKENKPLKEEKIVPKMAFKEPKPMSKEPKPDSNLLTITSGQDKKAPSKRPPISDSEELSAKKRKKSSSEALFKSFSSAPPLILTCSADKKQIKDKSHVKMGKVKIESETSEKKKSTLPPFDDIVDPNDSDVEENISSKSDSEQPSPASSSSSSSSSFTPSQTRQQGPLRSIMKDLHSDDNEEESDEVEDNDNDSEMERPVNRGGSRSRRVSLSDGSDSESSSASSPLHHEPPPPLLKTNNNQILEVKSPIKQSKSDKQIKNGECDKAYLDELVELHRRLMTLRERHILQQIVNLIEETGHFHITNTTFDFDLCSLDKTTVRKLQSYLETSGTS
MITF act = activators of MITF-driven TRPM1 promoter activity in SK-MEL-5 cells. activation, % at 12.5 µM. 300,000 compounds, 0.75% hits. SK-MEL-5 TRPM1-promoter luciferase, 24 h; % of positive control, neutral wells = 0. AID 588334;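 active = mean activation of at least 80% with every replicate also reaching 80%; inconclusive = mean reaches 80% but some replicate falls short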;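 also: 0% = neutral control wells and 100% = parthenolide positive control wells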
esBAF inh = blocks esBAF chromatin remodeling in mouse ES cells; 350,000 compounds, 2% hits; Bmi1-luciferase knock-in reporter, 24 h; 100% = twice the neutral-well signal; reporter increase, % at 12.5 µM; in the data active = activation above about 40%; inconclusive = no clear call, values can overlap the other calls;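 also: 0% = median of the plate's neutral control wells and 100% = double that signal; a rise in the Bmi1 reporter signal indicates esBAF inhibition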
Ecoli rRNA inh = inhibits bacterial ribosomal RNA function over humanized ribosomes; E. coli WT GFP vs humanized-ribosome RFP mutants, fluorescence, 24 h; hits give low values; DMSO median 0, no signal -100; GFP signal change (wild-type ribosome), % (concentration not given with the values); 350,000 compounds, 1.6% hits;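 active = significant combined selectivity score with lowered wild-type GFP, culture density cut under 30%, mutant RFP and density less affected; inactive = any of these conditions unmet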
Wnt bcat act = Wnt/beta-catenin pathway activation | Wnt/beta-catenin reporter cell assay, activator, plate reader | 300,000 compounds, 1.2% hits | activation, % at 9.35 µM; in the data active = activation above about 30%, passing the limit was not always enough; inconclusive = no clear call, values can overlap the other calls;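 also: 0% = neutral control wells and 100% = positive control wells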
AlphaScreen intf = AlphaScreen signal interference counter-screen hit; signal luminescence; shares compounds with MLL AF4-AF9 inh; 530 compounds, 45% hits; AID 720494; AC50, µM (titrated, usually from 12 µM), inactives show at the top dose activity change, negative = inhibition; cut-off not given, nearly all actives have AC50 up to about 14 µM
* marks the source's active call; other numbers are inactive results; i = inactive; ? = inconclusive; · = no result shown; ! = a repeat was not active.

SMILES	MLL AF4-AF9 inh	MITF act	esBAF inh	Ecoli rRNA inh	Wnt bcat act	AlphaScreen intf
CCN(CC)c1ccc(CNc2ccc3c(c2)ncn3C(C)(C)C)cc1	41.1*	-8.6	-4.9	5.1	0.2	8.99µM*
Cn1c(Nc2ccccc2)nc2ccccc21	5.3	22.7	35.7	4.6	3.7	·
O=C(CNC(=S)N(Cc1ccccc1)Cc1ccccc1F)NCCc1ccccc1	0.5	4.8	3.6	-24.4	-0.2	·
Cc1cccc(NC(=O)Cn2c(=O)n(CC3CCCO3)c(=O)c3ccccc32)c1 (stereo not given)	2.1	-2.8	-4.3	6.1	-0.8	·
Cc1cc(C)cc(Nc2cc(C)nc3ncnn23)c1	-2.7	·	4.3	2.6	2.0	·
CCOC(=O)C1CCN(C(=S)Nc2ccccc2)CC1	-3.8	-4.9	·	2.9	-3.0	·
CC1(C)OCC(CNC(=O)c2[nH]c(C(F)(F)F)nc2-c2ccccc2)O1 (stereo not given)	-0.4	·	-6.7	6.6	-0.2	·
COc1ccc(C(CCNCc2ccc(N(C)C)cc2)c2ccccc2OC)cc1 (stereo not given)	51.4*	·	-3.6	-35.1	-1.7	4.66µM*
CCN(CC)c1ccc(CN2CCC(C(=O)NCc3ccc(C)cc3)CC2)cc1	?	·	·	-2.3	-2.0	-34.5%
COc1ccc(CN2CC3(C2)CN(Cc2ccc4c(c2)OCO4)[C@H](CO)c2[nH]c4cc(OC)ccc4c23)cc1	35.7*	·	·	-2.0	·	-28.2%
COc1ccc(NC(=O)CCN2C(=O)c3ccccc3C2=O)c(OC)c1	-7.7	·	-4.3	6.5	-0.3	·
O=S1(=O)N[C@@H](Cc2ccccc2)COc2cc(NCCCN3CCOCC3)ccc21	-1.1	·	·	9.7	-7.0	·
O=C(N/N=C/c1c(O)ccc2ccccc12)c1ccc[n+](CCO)c1	82.0*	-3.2	·	1.0	0.8	0.608µM*
Cn1c(SCC(=O)N2c3ccccc3Sc3ccc(Cl)cc32)nnc1-c1ccco1	?	-7.0	2.1	-36.0	-3.9	-2.4%
CC(=O)Nc1ccc(-c2nnc(SCc3ccccc3C#N)n2C)cc1	·	·	13.5	·	·	·
Cc1noc(C)c1NC(=O)N(C)C[C@@H]1Oc2ncc(C#CC3CC3)cc2C(=O)N([C@@H](C)CO)C[C@@H]1C	0.4	·	-2.9	2.6	-1.0	·
O=C(COc1cc(F)ccc1[N+](=O)[O-])Nc1ccc(N2CCCCC2)cc1	?	2.9	-8.9	0.3	-1.8	-35.4%
COc1ccc(S(=O)(=O)N[C@H]2CC[C@H](CC(=O)N3CCc4ccccc4C3)O[C@H]2CO)cc1	0.2	·	4.7	-1.0	·	·
CCN(c1ccccc1)S(=O)(=O)c1ccc(OC)c(NC(=O)c2ccccc2OC)c1	-4.9	15.7	1.1	2.5	-2.6	·
NCCCC[C@@H]1NC(=O)c2cc([N+](=O)[O-])cc(F)c2NCCCC[C@@H](C(N)=O)NC(=O)CNC1=O	41.7*	1.6	·	-1.6	-1.2	-26.1%
Cc1cccc(N=NC(=S)NNc2cccc(C)c2)c1	35.6*	39.0	52.2*	-20.4*	-2.8	1.02µM*
C[C@H](CO)N1C[C@H](C)[C@@H](CN(C)Cc2ccc(Cl)c(Cl)c2)Oc2ccc(N(C)C)cc2CC1=O	40.4*	·	0.8	-42.5	·	-36.3%
Cc1c(C)n(Cc2ccccc2)c2ccc(C(=O)OCCN(C)C)cc12	27.7*	39.8	-8.6	-39.2	-1.5	-28.5%
COc1cccc(-c2sc3ccccc3c2-c2ccc(OCCN(C)C)cc2)c1	29.1*	-19.6	-84.7	-54.3	-1.6	0.4%
C#CCOCCOCCOCCNc1nc(N2CCN(C(=O)[C@H]([C@@H](C)CC)n3cc(CCCN=C(N)N)nn3)CC2)nc(N2CCN(C(=O)[C@H](CCCCN)n3cc(CCCC)nn3)CC2)n1	28.5*	-0.1	-6.4	-37.6	-1.4	-11.2%
SMILES	MLL AF4-AF9 inh	MITF act	esBAF inh	Ecoli rRNA inh	Wnt bcat act	AlphaScreen intf
Cc1ccc(S(=O)(=O)N(C)C[C@@H]2Oc3ccc(NC(=O)NC(C)C)cc3C(=O)N([C@@H](C)CO)C[C@@H]2C)cc1	-2.0	·	5.6	-4.7	·	·
COc1ccc([C@H]2C[C@@H](O)[C@H](n3cc(COC(=O)c4ccccc4)nn3)CN2C(=O)C2CCCCC2)cc1	2.9	·	-0.6	6.5	-2.5	·
Cc1ccc(O)c(CP(=O)(c2ccccc2)c2ccccc2)c1	-0.4	-14.8	·	-6.0	-2.0	·
CCCCCc1cc(=O)oc2c(C(CCN3CCCC3)c3ccc(N(C)C)cc3)c(OC)cc(OC)c12 (stereo not given)	56.7*	-77.8	-28.9	-45.7	-10.7	6.99µM*
COCCCNC(=O)C[C@@H]1C[C@@]2(C(=O)OC)CCCCC=C2N(Cc2ccccc2)C1=O	-16.6	·	·	-12.3	-1.0	·
O=C(COc1ccccc1Cl)Nc1ccc(C(=O)O)cc1NC(=O)COc1ccccc1Cl	-1.5	-6.6	-14.5	·	9.6	·
CCOc1ccc(Nc2nc(NCC3CCCO3)c3ccccc3n2)cc1 (stereo not given)	27.8*	-5.5	·	-53.2	-2.3	-10.8%
CCOC(=O)c1c(C)n(-c2ccc(C)cc2)c2ccc(OCC(O)CNCCCO)cc12 (stereo not given)	27.1*	-67.9	·	-56.3	-9.6	-18.5%
Cc1ccc2c(c1)C1CC(C)(O2)N(c2cccc(C(=O)NC3CCN(Cc4ccccc4)CC3)c2)C(=O)N1 (stereo not given)	2.8	15.6	-1.2	-3.0	-1.2	·
CO[C@H]1CN(C)C(=O)c2cc(NC(=O)c3nc4ccccc4s3)ccc2OC[C@@H](C)N(Cc2cncnc2)C[C@H]1C	6.0	·	-8.3	-7.7	·	·
COc1ccccc1C#Cc1ccc2c(c1)[C@H]1[C@H](CCN1C(=O)c1ccncc1)[C@@H](CO)N2	50.9*	·	·	i	·	7.95µM*
CCCC(=O)NC(c1ccc(N(C)C)cc1)c1ccc2cccnc2c1O (stereo not given)	50.1*	-71.8	-67.3	-16.3	2.1	1.51µM*
COc1ccccc1-c1ccc(C(=O)O)o1	·	-5.2	·	·	·	·
NC(=O)[C@@H]1CCCN1C(=O)c1cc(COc2ccc(F)cc2F)on1	-10.0	23.8	12.7	1.2	1.9	·
O=C(CNC(=O)c1ccco1)N/N=C/c1ccc(O)c([N+](=O)[O-])c1	-1.5	-8.2	2.8	2.3	-1.5	·
COC(=O)C1=CC(C(=O)c2cccs2)=NN(c2ccc(OC)cc2)C1C(=O)OC (stereo not given)	32.4*	-11.7	·	-4.5	-8.4	-25.1%
CCN(CC)CCNc1ccc(CO)c2oc3ccccc3c(=O)c12	3.3	·	10.7	-10.9	2.7	·
Oc1cc(-c2ccncc2)cc2cccnc12	28.8*	·	-79.8	-44.4	2.9	9.1µM*
